Laboratory results from the supplement of paper PMC13380429.
A number with no mark means an inactive call.

System: Vero E6 infected with SARS-CoV-2
Experiment: inhibition of SARS-CoV-2 cytopathic effect; higher = more antiviral protection, active = above 15
Details: 48 h

Structure (SMILES) | inhibition of SARS-CoV-2 cytopathic effect (1 nM) | inhibition of SARS-CoV-2 cytopathic effect (8.33 nM) | inhibition of SARS-CoV-2 cytopathic effect (100 nM) | inhibition of SARS-CoV-2 cytopathic effect (833.33 nM) | inhibition of SARS-CoV-2 cytopathic effect (10000 nM)
CNC(=O)O[C@H]1COc2ccc(N3CCN(C4COC4)CC3)cc2[C@@H]1NC(=O)c1ccc(F)cc1 | 1.12% | -0.75% | -1.06% | 0.34% | 1.4%
Cc1cc2c(OCC(CNC(C)(C)C)OC(=O)c3ccccc3)cccc2[nH]1 (stereo not given) [bopindolol] | -0.9% | -1.91% | -0.64% | 0.54% | 0.29%
C[C@H]1C[C@H]2[C@@H]3CCC4=CC(=O)C=C[C@]4(C)[C@@]3(Cl)[C@@H](O)C[C@]2(C)[C@@]1(O)C(=O)CO [beclomethasone] | -6.12% | -1.77% | 0.28% | -4.99% | -2.5%
N[C@@H](Cc1ccc(O)cc1)C(=O)O [plovamer-acetate] | -8.12% | -7.1% | -9.88% | -9.04% | -5.19%
COC(=O)c1ccc2c(c1)nc(NC(=O)c1ccccc1)n2CCCc1ccccc1 | -0.52% | -1.27% | -1.28% | -5.07% | -1.86%
CCCCCCCCCCCCCCCC[N+](C)(C)CCN(Cc1ccc(OC)cc1)c1ncccn1 [thonzonium] | -1.08% | -1.07% | 3.19% | -1.67% | -15.8%
OC1(c2ccc(Cl)c(C(F)(F)F)c2)CCN(CCCC(c2ccc(F)cc2)c2ccc(F)cc2)CC1 [penfluridol] | -1.2% | 2.8% | 1.5% | -2.41% | 33.9% (active)
CN1CCN(c2ccc(Nc3ncc4cc(C#N)c(=O)n(C5CCCC5)c4n3)cc2)CC1 | 1.39% | 1.36% | -0.35% | -6.03% | -6.23%
C=CC[N@@+]12CC[C@@]34c5ccccc5N5/C=C6/[C@H]7C[C@H]8[C@@]9(CC[N@@+]8(CC=C)C/C7=C/CO)c7ccccc7N(/C=C(/[C@@H](C[C@@H]31)/C(=C\CO)C2)[C@H]54)[C@@H]69 [alcuronium] | 1.2% | -0.77% | -0.24% | -0.81% | 4.13%
COCc1nnc(N2CC(Oc3ccc(F)cc3Cl)C2)n1-c1ccc(OC)nc1 | -1.23% | -3.96% | -0.12% | -1.42% | -1.43%
CCCCOc1nc(N)c2c(n1)N(Cc1cccc(CN3CCCC3)c1)CC(=O)N2 | 0.32% | 2.16% | 0.03% | 2.02% | 1.92%
CC1=C(C(=O)OC2CCCCC2)C(c2ccc([N+](=O)[O-])cc2)C2=C(CC(C)(C)CC2=O)N1 (stereo not given) | -1.14% | -1.2% | -1.86% | 1.14% | 23.1% (active)
CC(C)n1nc(C#Cc2ccccc2)c2c(N)ncnc21 | 0.9% | -1.43% | -4.23% | 0.67% | 3.02%
COc1ccc(O)cc1 [mequinol] | 2.15% | -1.51% | 2.67% | 1.18% | 2.53%
CC(=O)Nc1cccc2c1c(Sc1ccc(Cl)cc1)c(C)n2CC(=O)O | -2.31% | -3.4% | -2.21% | -0.59% | -0.66%
CN(C)C(=O)COC(=O)Cc1ccc(OC(=O)c2ccc(NC(=N)N)cc2)cc1 [camostat-mesilate] | 3.69% | -0.38% | 1.74% | 1.93% | -2.24%
CCOc1cccc(NC(=O)c2ccc(N3CCCC3)c(C(F)(F)F)c2)c1 | 0.59% | -0.15% | -0.42% | -1.65% | -2.63%
C=CC(=O)Nc1ccc2ncnc(Nc3cccc(Br)c3)c2c1 | -0.46% | -1.31% | -13.7% | -13.8% | -13.2%
